High-throughput results deposited in PubChem BioAssay by National Center for Advancing Translational Sciences (NCATS).
BAZ2B inh – blocks human BAZ2B. AID 504333. Potency, µM (titrated, usually from 114 µM), hits mostly inhibitors. AlphaScreen BAZ2B-H3K14Ac peptide displacement. actives 4.4% (n = 360,000); also: nearly all actives have a fitted effect of over 60% in size
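Protein-peptide AlphaScreen: BAZ2B 50 nM, b-H3K14Ac 50 nM, 1x PBS pH 7.4 + 0.01% Tween-20. Preincubation 30 min RT; cpd 30 min RT (top 110 uM); beads 20 min RT, light-protected.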
Sfp PPTase inh – inhibitors of Bacillus subtilis Sfp phosphopantetheinyl transferase; AID 1490; Potency, µM, actives largely listed as inhibitors; Q9F4F7; Biochemical Sfp PPTase activity, qHTS; actives 3.5% (n = 310,000);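 also: the enzyme is Sfp with the accession as filed and its product quenches rhodamine fluorescence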
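Fluorescence-quenching assay: 15 nM Sfp-PPTase preincubated 15 min at room temperature with compound, then 5 uM rhodamine-CoA and 12.5 uM BHQ-2-labelled YbbR peptide added. Fluorescence (ex 525/em 598 nm) read at start and after 30 min; difference gives rate.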
L3MBTL1 inh – blocks human L3MBTL1. AID 485360. Q9Y468. Potency, µM (doses to about 57.1 µM), hits mostly inhibitors. actives 0.66% (n = 230,000). AlphaScreen L3MBTL1–H3K9me1 peptide binding; also: nearly all actives have a fitted effect of over 60% in size
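AlphaScreen proximity signal between nickel-chelate acceptor and streptavidin donor beads (final 10 ug/mL) reports binding of 50 nM L3MBTL1 to 75 nM biotin-H3 K9me1 peptide; complex incubated with compounds 30 min at room temperature; cefsulodin titration as control.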
G9a inh – G9a (human) methyltransferase inhibition; G9a H3K9 monomethylation, AlphaScreen, 2 h; Potency, µM (series often up to 102 µM), hits mostly inhibitors; actives 8.8% (n = 350,000); AID 504332; also: nearly all actives have a fitted effect of over 75% in size
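Compounds were preincubated with 20 nM G9a for 15 min, after which biotinylated H3K9 peptide (500 nM) and SAM (20 uM) started a 2 h room-temperature reaction. Monomethylated product was quantified by antibody-based AlphaScreen chemiluminescence.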
HP1b binding inh – blocks HP1-beta chromodomain binding to methylated histone tails. AlphaScreen HP1-beta / biotin-H3K9me3 peptide binding. Potency, µM (highest dose often 114 µM), usual class: inhibitors. actives 0.56% (n = 390,000). AID 540317; also: nearly all actives have a fitted effect of over 70% in size
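Compound inhibition of the preformed complex between 50 nM HP1-beta and 50 nM biotinylated H3K9me3 peptide was read by AlphaScreen. Buffer was PBS pH 7.4 with 0.01% Tween-20. Incubations ran 30 min at room temperature, with 10 ug/mL donor/acceptor beads.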
JMJD2A Tudor – JMJD2A Tudor domain (human) inhibition | AlphaScreen JMJD2A-Tudor / H3K4me3 peptide binding | Potency, µM (highest dose often 114 µM), most hits filed as inhibitors | actives 4.4% (n = 390,000) | AID 504339; also: nearly all actives have a fitted effect of over 50% in size
Numbers stand for hits; - = inactive; ? = inconclusive; . = not tested or not shown; ! = not confirmed by another sample; [ ] = dose if it differs, or a comment. This is a sample that favours compounds with a hit; in the whole collection about 12% have one here. Calls follow the shape of the dose curve; as a rule, active = well fitted curve in the direction sought with a large enough effect; inconclusive = small, poorly fitted or top-dose-only effect, or another doubt; inactive = no such curve, though single readings can be large; an effect the other way counts as inactive or inconclusive.

SMILES	BAZ2B inh	Sfp PPTase inh	L3MBTL1 inh	G9a inh	HP1b binding inh	JMJD2A Tudor
O=C(Nc1ccccc1)C1Cc2ccccc2CN1C(=O)c1ccco1 (stereo not drawn)	-	?	.	?	-	?
CCOC(=O)c1nc(N)c(=O)n(-c2ccc(C)cc2)n1	-	-	-	-	-	-
COc1ccc(Cl)cc1NC(=S)NCc1ccccn1	-	?	-	20µM	-	-
Cc1ccc(S(=O)(=O)N2CC=C(C(=O)NCc3ccc(F)cc3)CC2)cc1	-	?	-	22µM	.	.
COc1ccccc1N1CCN(C(=O)CN2C(=O)COc3ccc(S(=O)(=O)N4CCOCC4)cc32)CC1	-	.	.	-	-	-
COC(=O)c1cccc(OCC(O)Cn2cnc3cc(C)c(C)cc32)c1 (stereo not drawn)	-	89µM	.	-	-	-
NNC(=S)Nc1c(F)cc(F)cc1Br	-	79µM	-	.	-	-
Cc1cccc(/C=C2/Sc3ccc(C(=O)NCCCN4CCOCC4)cc3NC2=O)c1	?	50.1µM	.	-	.	.
COc1ccc2c(c1)C(=O)[C@@H](O)[C@H](c1ccc(OC)c(Br)c1)O2	89.1µM	-	-	-	-	-
CCOC(=O)C1=C(c2ccccc2)NC(N)=NC1c1ccc(OCc2ccc(C(=O)OC)cc2)cc1 (stereo not drawn)	?	79µM	-	.	-	-[11.4 µM]
Nc1c(Nc2ccccc2)c2ccccc2oc1=O	?	-	-	50µM	-	-
CCC(C(=O)NCCc1ccc(OC)cc1OC)n1nc(C)n2c(cc3occc32)c1=O (stereo not drawn)	-	-	.	.	-	-
CCN(CC)NC(=O)Nc1ccccc1	-	-	?	-	-	-
COc1ccccc1C(=O)Nc1nnc(S(=O)(=O)N2CCCCCC2)s1	7.1µM!	-	-	10µM!	-	20µM!
CCN(CC)S(=O)(=O)c1ccc(NC2=NS(=O)(=O)c3ccccc32)cc1	?	-	.	-	-	-
O=C(CSc1ncnc2nc[nH]c12)c1ccc2ccccc2c1	-	-	-	-	-	79.4µM
COc1ccc(OCc2ccc(C(=O)NN)cc2)cc1	-	-	.	45µM	-	?
CC(C)(C)c1csc(NC(=O)c2ccccc2O)n1	-	-	-	.	-	-
Cc1ccc(S(=O)(=O)N2CCN(Cc3cccc(F)c3)CC2)cc1	.	.	.	.	?	3.2µM
CCc1ccc(CCN2C(=O)c3ccccc3C2=O)nc1	-	-	-	.	-	-
O=C1c2ccccc2NC(c2cccc(O)c2)N1NS(=O)(=O)c1ccccc1 (stereo not drawn)	-	-	.	-	-	-
Cc1ccc(NC(=S)c2nc3ccccc3s2)cc1	8.9µM	-	?	22µM	?	?
Cn1c(SCC(=O)NC2CCCCC2)nnc1-c1ccccn1	79.4µM	-	.	-	-	-
COc1ccc(N2CCN(C(=O)c3oc4ccccc4c3C)CC2)cc1	.	-	-	35.5µM	?	39.8µM
Nc1ncnc2c1[nH]c(=O)n2C1CC(O)C(CO)O1 (stereo not drawn)	.	-	.	.	.	.
SMILES	BAZ2B inh	Sfp PPTase inh	L3MBTL1 inh	G9a inh	HP1b binding inh	JMJD2A Tudor
FC(F)(F)c1ccccc1-c1cncnc1NCc1cccs1	.	-	.	-[0.501 µM]	.	.
N#CC1=C(N)NC(SCc2ccccc2)=C(C#N)C12CCCC2	-	-	-	79µM	-	?
O=C(NC(=S)Nc1cccc(S(=O)(=O)NC2=NCCC2)c1)c1cc(-c2ccco2)nc2ccccc12	?	?	?	40µM	?	-
Cc1cnc(C(=O)Nc2ccccc2-c2ccc(C)o2)cn1	-	50µM	.	?	-	-
COc1ccc2nc(C)c(C(=O)OCCN(C)C)cc2c1	-	-	-	50.1µM	.	.
O=C(c1cc2ccccc2cc1O)N1CCN(c2ccccn2)CC1	-	-	.	?	-	-
